# Tested on: VDR:RXRa (NR concentration 270 nM, RXRa partner concentration 90 nM)
# Assay: PBM binding z-score (relative to random genomic background probes); higher = stronger binding; sequences stand for … in GC…GCGATTGACAGCGTAGAATGAAGG
# Protocol: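 Protein-binding microarray (Agilent 4x180K custom design, double-stranded 60-nt probes: 5' GC cap, 34-nt variable region, 24-nt constant primer region; full probe sequence given). Purified or IVT nuclear receptor:RXRα heterodimers (3:1 NR:RXRα, mostly 270:90 nM) or homodimers were incubated for 1 h in PBS with 2% milk and no ligand, then detected with Alexa488 antibodies. Fluorescence from o1-orientation probes (~5 replicates averaged) was converted to z-scores against 500 random hg19 background probes. Variable regions are seed direct-repeat (DR0–DR5) sites, all their single-nucleotide variants and half-site ablations.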
row,Sequence,PBM binding z-score
1,GGAACTAGGGCATTCGAGTTGATAGCATGGCGAT,1.23
2,CCTTACGGGTCAAGGTTCTAGCACGGGTGGTACG,3.1
3,TCAGACAGGTGAAGGTAACTCAAGTACGCAGTCG,1.12
4,CGAAATAGGTCATCCAGGACAGTGAATACATTGA,5.63
5,TGTCAAAGTTCAAAGGGAACGTAAGTATCCACAC,4.92
6,CAAGACAGGTGAGAAGGTAACTCAGCCTCGATTA,-0.155
7,GTACCAAGGTGAATTGGTCGTTGATGAGTAGGCG,-0.409
8,GTACCAAGGCGAATAGGTCGTTGATGAGTAGGCG,-0.145
9,AGTCAAAGATCACTAGGTAACGTAAGATTCAGCT,-0.124
10,TTACCTAGGTGAGCTGAGGTCGTTGATCCAACTC,3.05
11,TCTAGCAGGCCAGAGGCTCACTCAAGAGGTACGG,-0.485
12,TCTCGGAGCACACGAAAGGTCAGAGCTCGACATC,2.26
13,ATATGTAGGCTACATCCGGGTCATTCAGGCTATG,2.92
14,CCTACTGGGCTATTCAGAGGTCATTGATCATATG,3.57
15,AGTCAAAGTTCACTAGGTACCGTAAGATTCAGCT,4.35
16,CCTGCTAGCTCATGGTCAGCTAATCTACAGTATG,-0.366
17,TCGAGTAGGTTACCAATGGGGCATTTAGCTTTCT,0.185
18,CATACAGGGTCAGCTAGTCCAGAGTAGGGACGGC,4.36
19,GTAGCAAGGTGAATAGGTCGTTGATGAGTAGGCG,0.451
20,ACAGACAGGTGCGTGAAGGTAACTCAGCTGGACG,-0.488

row,Sequence,PBM binding z-score
1,GCCAGCAGGCCATTTGGGTCACTCAATGACGGGC,0.978
2,CCCACTGGGCCAAAGGTCATTGATTCCAATGCTC,4.73
3,ACAGACAGGTGATGAAGGTGACTCAGGCTATCAT,0.516
4,TATGCTAGGTCAACGATGGTCAGCTAATCTGCTA,1.79
5,GGAACGAGGGCAAAGCTGATAGCATCTGTCGACG,0.367
6,CGAACGAGGGCATGTGTTGATAGCAAATGCCGAT,0.931
7,CAGTCTAGGTCAGGGCCAGTATAGGAGGAACGTT,0.403
8,GGAACGAGGGCGAGTTGATAGCAGAGTTTGATGG,-0.000397
9,TCTATTAGTTGATTAGGTCAACCGAAACAGCGGA,1.94
10,ATCTCTAGGTAACCAAGTTCAGTGAGTGCCGAAC,4.27
11,ACCGACAGGTGAGTGAAGGTAACTCAGCTGGACG,-0.484
12,ATCTTTAGGTAAAAGTTCAGTGAATCCCGAGGAT,1.43
13,TGAATGGGGTTATAAGATCAGGGAACGTTGCAAA,2.58
14,AGAATTAGGTTATTAAGATCAGGGAATTGCGGTC,0.835
15,GCTAGTAGGCCATTTGGGTCACTCAATGACGGGC,0.995
16,TCTTGTAGATCAAAGGTTAAGGAAGCCGAAGCCT,1.59
17,ACTAGCAGGCCAAGGGTCACTCAAGATTAGTCCG,2.61
18,ATACCAAGGTGATCGTGAGGTCGTTGGTACTAAC,3.09
19,ACAGATAGGTGAGTGAAGGTAACTCAGCTGGACG,-0.335
20,ACTATTAGTTGAGACGACGGCAACCGATAGGTTG,-0.484

# Reference: the supplement of paper PMC6555819
